Bioassay records deposited in PubChem BioAssay by National Center for Advancing Translational Sciences (NCATS).
JMJD2A Tudor: blocks the human JMJD2A Tudor domain; 4.4% of 390,000 active; AlphaScreen JMJD2A-Tudor / H3K4me3 peptide binding; Potency, µM (titrated, usually from 114 µM), usual class: inhibitors; AID 504339; further: nearly all actives have a fitted effect of over 50% in size
BAZ2B inh: inhibitors of human BAZ2B bromodomain; AlphaScreen BAZ2B-H3K14Ac peptide displacement; Q9UIF8; AID 504333; 4.4% of 360,000 active; Potency, µM (doses to about 114 µM), actives largely listed as inhibitors; further: nearly all actives have a fitted effect of over 60% in size
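Protein-peptide AlphaScreen: BAZ2B 50 nM, b-H3K14Ac 50 nM, 1x PBS pH 7.4 + 0.01% Tween-20. Preincubation 30 min RT; cpd 30 min RT (top 110 uM); beads 20 min RT, light-protected.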
HP1b chromo inh: blocks HP1-beta chromodomain binding to methylated histone tails; AID 540317; 0.56% of 390,000 active; P83916; AlphaScreen HP1-beta / biotin-H3K9me3 peptide binding; Potency, µM (highest dose often 114 µM), most hits filed as inhibitors; further: nearly all actives have a fitted effect of over 70% in size
Target sequence (P83916 whole entry, looked up): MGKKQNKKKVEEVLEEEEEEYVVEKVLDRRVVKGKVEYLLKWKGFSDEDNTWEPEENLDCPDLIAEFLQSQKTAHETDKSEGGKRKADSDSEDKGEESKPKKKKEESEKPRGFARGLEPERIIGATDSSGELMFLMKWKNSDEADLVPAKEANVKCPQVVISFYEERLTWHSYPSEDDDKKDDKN
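AlphaScreen: HP1-beta (50 nM) preformed 30 min with biotin-H3(1-18)K9me3 peptide (50 nM) in PBS pH 7.4, 0.01% Tween-20. Compound added for 30 min at RT, then streptavidin donor/nickel chelate acceptor beads (10 ug/mL) for 30 min.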
G9a inh: blocks human histone lysine methyltransferase G9a; Q96KQ7; Potency, µM (series often up to 102 µM), hits mostly inhibitors; G9a H3K9 monomethylation, AlphaScreen, 2 h; AID 504332; 8.8% of 350,000 active; further: nearly all actives have a fitted effect of over 75% in size
Target sequence (Q96KQ7 913-1193 limits assumed): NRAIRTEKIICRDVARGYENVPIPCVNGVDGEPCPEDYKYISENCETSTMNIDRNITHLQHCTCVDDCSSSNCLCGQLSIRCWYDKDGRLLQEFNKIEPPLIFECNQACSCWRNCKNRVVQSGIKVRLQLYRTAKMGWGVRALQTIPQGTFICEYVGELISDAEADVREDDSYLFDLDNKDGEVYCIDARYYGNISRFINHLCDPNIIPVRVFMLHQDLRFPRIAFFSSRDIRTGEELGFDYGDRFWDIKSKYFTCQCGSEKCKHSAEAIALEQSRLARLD
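G9a (20 nM) preincubated 15 min RT with compounds, then 500 nM biotinylated H3K9 peptide and 20 uM SAM added; 2 h RT reaction. Monomethyl-H3K9 product detected by AlphaScreen with anti-H3K9me1 antibody, streptavidin donor and anti-rabbit IgG acceptor beads.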
Sfp PPTase inh: inhibitors of Bacillus subtilis Sfp phosphopantetheinyl transferase; Biochemical Sfp PPTase activity, qHTS; 3.5% of 310,000 active; Potency, µM, hits mostly inhibitors;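 further: the enzyme is Sfp with the accession as filed and its product quenches rhodamine fluorescence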
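Fluorescence-quenching assay: 15 nM Sfp-PPTase preincubated 15 min at room temperature with compound, then 5 uM rhodamine-CoA and 12.5 uM BHQ-2-labelled YbbR peptide added. Fluorescence (ex 525/em 598 nm) read at start and after 30 min; difference gives rate.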
L3MBTL1 block: blocks human L3MBTL1; Potency, µM (doses to about 57.1 µM), usual class: inhibitors; Q9Y468; 0.66% of 230,000 active; AlphaScreen L3MBTL1–H3K9me1 peptide binding; further: nearly all actives have a fitted effect of over 60% in size
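AlphaScreen proximity signal between nickel-chelate acceptor and streptavidin donor beads (final 10 ug/mL) reports binding of 50 nM L3MBTL1 to 75 nM biotin-H3 K9me1 peptide; complex incubated with compounds 30 min at room temperature; cefsulodin titration as control.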
Numbers stand for hits; [ ] = dose if it differs, or a comment. Shown are actives, neighbours in structure and some others; about 12% of the full set was active somewhere. The call rests on the fitted dose curve; in most records, active means well fitted curve in the direction sought with a large enough effect; inconclusive means small, poorly fitted or top-dose-only effect, or another doubt; inactive means no such curve, though single readings can be large; an effect the other way counts as inactive or inconclusive.

What do the screens show for `O=C(O)Cc1ccc(NC(=O)C2CC=CCC2C(=O)O)cc1` (stereo not given)?
BAZ2B inh: 56.2µM; G9a inh: inconclusive; Sfp PPTase inh: inactive; L3MBTL1 block: inconclusive

What do the screens show for `Cc1ccc(OCC(=O)N2CCC(Cc3ccccc3)CC2)c([N+](=O)[O-])n1`?
JMJD2A Tudor: inactive; BAZ2B inh: inactive; HP1b chromo inh: inactive; G9a inh: 10µM; L3MBTL1 block: inactive

What do the screens show for `COc1ccc(-c2cn3cc(C)ccc3n2)cc1OC`?
JMJD2A Tudor: inactive; BAZ2B inh: inactive; HP1b chromo inh: inactive; G9a inh: inactive[12.7 µM]; Sfp PPTase inh: inactive; L3MBTL1 block: inactive

What do the screens show for `C[C@@H]1CN([C@@H](C)CO)C(=O)c2cc(NC(=O)Nc3ccc(F)cc3)ccc2O[C@@H]1CN(C)Cc1ccc(Oc2ccccc2)cc1`?
JMJD2A Tudor: inconclusive; HP1b chromo inh: inactive; L3MBTL1 block: inactive

How did NS(=O)(=O)c1ccc(NC(=S)NCc2cccs2)cc1 do in these assays?
JMJD2A Tudor: inactive[11.4 µM]; BAZ2B inh: inactive; HP1b chromo inh: inactive; G9a inh: 35µM; Sfp PPTase inh: 20µM; L3MBTL1 block: inactive

What do the screens show for `Cc1ccccc1OCC(=O)OCc1cc(=O)n2nc(C3CC3)sc2n1`?
JMJD2A Tudor: inactive; BAZ2B inh: inactive; HP1b chromo inh: inactive; G9a inh: inactive

What do the screens show for `Cc1ccc2oc3c(c(=O)c2c1)C(c1ccc(O)cc1)N(c1nc(C)c(C)s1)C3=O` (stereo not given)?
JMJD2A Tudor: inactive; BAZ2B inh: inactive; HP1b chromo inh: inactive; G9a inh: inactive

What do the screens show for `CCc1nnc(NC(=O)C2CCCN(C(=O)c3ccoc3)C2)s1` (stereo not given)?
JMJD2A Tudor: inactive; HP1b chromo inh: inactive

How did COc1cccc2cc(C(=O)NCCc3c(C)[nH]c4ccc(Br)cc34)c(=O)oc12 do in these assays?
JMJD2A Tudor: inactive; BAZ2B inh: inconclusive; HP1b chromo inh: inactive; G9a inh: inactive

How did Cc1cnc(C(=O)OCC(=O)c2cccc3ccccc23)cn1 do in these assays?
JMJD2A Tudor: inactive; BAZ2B inh: inactive; HP1b chromo inh: inactive; G9a inh: 44.7µM; L3MBTL1 block: inactive

How did C#CCOCCOCCOCCNc1nc(N2CCN(C(=O)Cn3cc(CCCN=C(N)N)nn3)CC2)nc(N2CCN(C(=O)[C@H](C(C)C)n3cc(CCO)nn3)CC2)n1 do in these assays?
JMJD2A Tudor: inactive; BAZ2B inh: inactive; HP1b chromo inh: inactive; G9a inh: 50µM; Sfp PPTase inh: inactive; L3MBTL1 block: inactive

Results for Cc1ccc2oc(=O)c(/C=C(\O)C(C)(C)C)nc2c1 ?
JMJD2A Tudor: inactive; BAZ2B inh: inconclusive; HP1b chromo inh: inactive; G9a inh: inconclusive; Sfp PPTase inh: 56.2µM; L3MBTL1 block: inactive

Results for Nc1c(C(=O)N2CCOCC2)sc2nc3c(cc12)CCCC3 ?
JMJD2A Tudor: inactive; BAZ2B inh: inactive; HP1b chromo inh: inactive; G9a inh: inconclusive; Sfp PPTase inh: inactive

How did COc1ccc(/C=N/NC2=NCCCCC2)c(OC)c1 do in these assays?
JMJD2A Tudor: inactive; BAZ2B inh: inactive; HP1b chromo inh: inactive; G9a inh: 11.2µM; Sfp PPTase inh: inactive; L3MBTL1 block: inactive

How did O=C(OCC#CCSc1nnc(-c2cccc3ncccc23)o1)c1ccc(F)cc1 do in these assays?
JMJD2A Tudor: inactive

How did c1cnc2c(c1)ncc1cscc12 do in these assays?
JMJD2A Tudor: inactive; BAZ2B inh: inactive; HP1b chromo inh: inactive; G9a inh: inactive; Sfp PPTase inh: inactive; L3MBTL1 block: inactive

What do the screens show for `CN(C)S(=O)(=O)c1cccc(NC(=O)c2cccc(S(=O)(=O)N3CCCCCC3)c2)c1`?
JMJD2A Tudor: inactive; BAZ2B inh: inactive; HP1b chromo inh: inactive; G9a inh: inactive; L3MBTL1 block: inactive

What do the screens show for `CSc1ccccc1NC(=O)C1CCCO1` (stereo not given)?
JMJD2A Tudor: inactive; BAZ2B inh: inactive; HP1b chromo inh: inactive; G9a inh: 15.8µM; Sfp PPTase inh: 79.4µM; L3MBTL1 block: inactive

Results for CCNC(=O)c1c(NC(=O)c2nc(S(=O)(=O)CC)ncc2Cl)sc2c1CCCC2 ?
JMJD2A Tudor: inactive; BAZ2B inh: inactive; HP1b chromo inh: inactive; G9a inh: inactive

How did Oc1ccccc1N=Nc1ccccc1O do in these assays?
JMJD2A Tudor: 32µM; HP1b chromo inh: inactive; G9a inh: 16µM; Sfp PPTase inh: inactive

Results for Cc1ncoc1C(=O)N1CCCC(C(=O)c2ccc(C(F)(F)F)cc2)C1 (stereo not given) ?
JMJD2A Tudor: inactive; BAZ2B inh: inactive; HP1b chromo inh: inactive; G9a inh: 25.1µM; Sfp PPTase inh: inactive; L3MBTL1 block: inactive

How did Cc1nc(NC(=O)CN2CC(C)OC(C)C2)sc1C(=O)N(C)C (stereo not given) do in these assays?
JMJD2A Tudor: inactive; BAZ2B inh: inactive; HP1b chromo inh: inactive; G9a inh: inconclusive; Sfp PPTase inh: inactive; L3MBTL1 block: inactive

Results for CCC1Nc2ccccc2-c2nnc(SC)nc2O1 (stereo not given) ?
JMJD2A Tudor: inactive; BAZ2B inh: inactive; HP1b chromo inh: inactive; G9a inh: inconclusive; Sfp PPTase inh: inactive

Results for COc1cnc(-c2ccccn2)nc1Oc1ccc(Cl)cc1 ?
JMJD2A Tudor: inactive; BAZ2B inh: 32µM; HP1b chromo inh: inactive; Sfp PPTase inh: inactive; L3MBTL1 block: inconclusive

What do the screens show for `O=C(O)COc1ccccc1/C=C1\SC(=Nc2ccc(F)cc2)N(c2ccc(F)cc2)C1=O`?
JMJD2A Tudor: inactive; BAZ2B inh: 79µM; HP1b chromo inh: inactive; G9a inh: inconclusive; Sfp PPTase inh: inconclusive; L3MBTL1 block: inactive[2.29 µM]

Results for NC(=O)CNC(=O)[C@@H]1CC2(CC(c3ccc(Cl)cc3)=NO2)CN1C(=O)c1ccccc1 (stereo not given in full) ?
JMJD2A Tudor: inactive; BAZ2B inh: inactive; HP1b chromo inh: inactive; G9a inh: inconclusive; Sfp PPTase inh: inactive; L3MBTL1 block: inactive

What do the screens show for `CO[C@@H]1COC(=O)C/C=C\[C@H](C)[C@H](OC)COC(=O)[C@H](C)NC(=O)C/C=C\[C@H]1C`?
Sfp PPTase inh: inactive

How did COC(=O)c1ccc([C@H](NC(=O)c2ccco2)[C@]2(C)C[C@H]2C2CCCCC2)cc1 do in these assays?
JMJD2A Tudor: inactive; HP1b chromo inh: inactive

What do the screens show for `CCOC(=O)NC1c2ccccc2Oc2ccccc21`?
JMJD2A Tudor: inactive; BAZ2B inh: inactive; HP1b chromo inh: inactive; Sfp PPTase inh: inactive; L3MBTL1 block: inactive

Results for COc1ccc(COc2cc(-c3cccc(OC)c3)nc3ccc(N)cc23)cc1 ?
JMJD2A Tudor: inconclusive; BAZ2B inh: inconclusive; HP1b chromo inh: inactive; G9a inh: 45µM; Sfp PPTase inh: inactive; L3MBTL1 block: inactive
